This is a sample that favours compounds with a hit; in the whole collection about 1.2% have one here.
RGS4-Gao reg: human RGS4-Galphao interaction regulation. AID 1415. binding response (% of control), % at 10 µM. hit rate 0.33% among 220,000. Multiplexed bead flow cytometry, RGS4-Galphao binding; actives lie on both sides. P09471; in the data active = binding response below about 49% or above about 150%; inactive = in between;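 also: fluorescent Galphao activated with aluminum fluoride binding bead-coupled RGS4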
GSH fluor: compound fluoresces at 488/530 nm on GSH beads. AID 1776. GSH beads flow cytometry, compound fluorescence 488/530 nm; stronger effect = higher value. fluorescence (KMESF) at 10 µM. hit rate 0.25% among 190,000; in the data active = fluorescence above about 89;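 also: glutathione beads carrying GST-tagged Bcl family fusion proteins plus one bare bead set; values are compound well signal with DMSO vehicle wells as background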
RGS8-Gao: human RGS8-Galphao interaction regulation. response (percent of control binding), % at 10 µM. AID 1423. hit rate 0.34% among 220,000. P09471. multiplexed bead flow cytometry, RGS8-Galphao binding; actives lie on both sides; in the data active = response below about 60% or above about 140%; inactive = in between;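 also: Galphao activated as the GDP aluminium fluoride complex binding bead-coupled RGS8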
RGS16-Gao: RGS16-Galphao interaction regulator (human) | bead-based flow cytometry RGS16-Galphao binding, fluorescence; actives lie on both sides | binding response (% of control), % at 10 µM | AID 1441 | hit rate 0.38% among 220,000;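 also: Galphao activated by GDP with aluminum fluoride before binding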
Target sequence (O15492 whole entry, looked up): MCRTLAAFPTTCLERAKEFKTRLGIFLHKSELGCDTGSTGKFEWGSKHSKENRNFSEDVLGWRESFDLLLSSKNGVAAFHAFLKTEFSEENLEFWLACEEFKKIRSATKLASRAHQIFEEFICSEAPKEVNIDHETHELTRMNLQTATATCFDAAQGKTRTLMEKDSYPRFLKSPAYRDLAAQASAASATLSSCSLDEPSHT
Target sequence (P09471 whole entry, looked up): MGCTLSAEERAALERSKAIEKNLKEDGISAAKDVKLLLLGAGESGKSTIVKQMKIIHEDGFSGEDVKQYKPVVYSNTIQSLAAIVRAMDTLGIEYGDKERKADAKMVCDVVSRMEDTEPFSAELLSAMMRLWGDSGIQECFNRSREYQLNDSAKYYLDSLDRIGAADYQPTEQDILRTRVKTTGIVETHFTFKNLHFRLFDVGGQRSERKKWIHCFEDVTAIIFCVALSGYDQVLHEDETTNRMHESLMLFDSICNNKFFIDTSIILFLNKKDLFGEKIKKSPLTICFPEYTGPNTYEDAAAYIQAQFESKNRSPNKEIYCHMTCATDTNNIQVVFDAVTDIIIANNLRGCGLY
Avidin fluor: compound fluoresces at 488/530 nm on avidin beads. compound fluorescence 488/530 nm, flow cytometry; stronger effect = higher value. fluorescence (KMESF) at 10 µM. hit rate 0.38% among 220,000. AID 1775; in the data active = fluorescence above about 47
RGS7-Gao reg: modulates binding of RGS7 to human Galphao. hit rate 0.35% among 220,000. binding response (% of control), % at 10 µM. Multiplexed bead flow cytometry; actives lie on both sides. P09471. AID 1439; in the data active = binding response below about 49% or above about 150%; inconclusive = no clear call, values can overlap the other calls; inactive = in between;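 also: fluorescent Galphao held in activated GDP-AlF4 state binding bead-coupled RGS7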
RGS4-Gao HTS: RGS4-Galphao interaction regulator (human). shares compounds with RGS16-Gao. hit rate 99% among 1,600. RGS4–Galpha-o binding response, % at 10 µM. AID 1504. multiplexed bead flow cytometry, RGS–Galpha-o binding;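 also: fluorescently labeled Galpha-o bound to GDP with aluminium fluoride binding biotinylated RGS beads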
Biotin-avidin: counter-screen: compounds disrupting biotin binding to avidin beads; AID 1783; streptavidin beads, fluorescein-biotin binding, flow cytometry; 1,700 tested, under 10 active; inhibition, % at 10 µM; shares compounds with RGS16-Gao;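 active = inhibition above 50%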;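 also: median green fluorescence of gated singlet beads compared with DMSO control wells; 0% = DMSO wells and 100% = complete loss of bead fluorescence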
RGS8-Gao confirm: RGS8-Galphao interaction regulation, single point confirmation; binding response (% of control), % at 10 µM; bead-based flow cytometry RGS8-Galphao binding, fluorescence; actives lie on both sides; hit rate 3% among 1,700; shares compounds with RGS16-Gao; AID 1836; in the data active = binding response below about 72% or above about 130%; inactive = in between;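 also: Galphao activated as GDP AlF4 complex before binding bead RGS8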
RGS7-Gao single: confirmation of regulators of human RGS7-Galphao interaction; hit rate 7.8% among 1,700; bead-based flow cytometry RGS7-Galphao binding; actives lie on both sides; shares compounds with RGS16-Gao; response (percent of control binding), % at 10 µM; in the data active = response below about 75% or above about 130%; inactive = in between;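 also: fluorescent Galphao activated with GDP and aluminum fluoride binding bead-coupled RGS7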
RGS16-Gao single: RGS16-Galphao interaction regulation, single point confirmation | shares compounds with RGS16-Gao | bead-based flow cytometry, RGS16-Galphao binding; actives lie on both sides | response (% of control binding), % at 10 µM | hit rate 4% among 1,700; in the data active = response below about 74% or above about 130%; inactive = in between;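 also: Galphao activated as the GDP aluminium fluoride complex binding bead-coupled RGS16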
RGS4-Gao confirm: RGS4-Galphao interaction regulation, single point confirmation | RGS4-Galphao binding, multiplexed bead flow cytometry; actives lie on both sides | hit rate 4% among 1,700 | AID 1840 | binding response (% of control), % at 10 µM | shares compounds with RGS16-Gao; in the data active = binding response below about 74% or above about 130%; inactive = in between
RGS19-Gao conf: confirmation of regulators of human RGS19-Galphao interaction | shares compounds with RGS16-Gao | bead-based flow cytometry RGS19-Galphao binding; actives lie on both sides | response (percent of control binding), % at 10 µM | hit rate 5% among 1,700; in the data active = response below about 50% or above about 160%; inactive = in between;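 also: 100% = no compound control and 0% = blank background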
* hit, by the source's call; i = inactive; u = inconclusive; x = no result given; ! = a repeat was not active; [ ] = remark or other dose. Unless noted, no rule for the calls is given here.

SMILES	RGS4-Gao reg	GSH fluor	RGS8-Gao	RGS16-Gao	Avidin fluor	RGS7-Gao reg	RGS4-Gao HTS	Biotin-avidin	RGS8-Gao confirm	RGS7-Gao single	RGS16-Gao single	RGS4-Gao confirm	RGS19-Gao conf
O=C1c2ccccc2C(=O)N1CCCCN(C(=O)c1cc([N+](=O)[O-])cc([N+](=O)[O-])c1)c1ccc(Cl)cc1	91	5	71	16*	10	89	91*	i	102	102	110	104	120
Cn1cccc1C(=O)C(=O)Nc1ccc(F)c(F)c1	106	14	103	104	12	100	x	x	x	x	x	x	x
O=C(CN1CCN(Cc2ccc(Cl)cc2)C1=O)NCCCN1CCN(c2ccc(F)cc2)CC1	95	24	95	97	17	97	x	x	x	x	x	x	x
CC1=NN(C(=O)CSCc2ccccc2)C(O)(c2ccc(Cl)cc2)C1 (stereo not drawn)	57	13	59*	52	5	49*	57*	0	102	105	104	103	107
CN(C(=S)Nc1ccc(Oc2ccccc2)cc1)C1CCCCC1	87	6	72	14*	6	85	87*	0	100	98	100	101	99
O=[N+]([O-])c1cc(CN(CCO)CCO)ccc1O	100	x	101	100	3	u	x	x	x	x	x	x	x
COc1ccc(-c2cnnn2-c2ccc(NC(=O)c3ccc(S(=O)(=O)N4CCCCC4)cc3)cc2)cc1	22*	10	25*	14	-2	21*	x	0	100	99	98	99	103
Cc1c(NC(=O)COC(=O)c2ccccc2Cl)c(=O)n(-c2ccccc2)n1C	97	17	105	104	10	100	x	x	x	x	x	x	x
Cc1nc(NCC2CCCO2)c2nnn(Cc3c(F)cccc3Cl)c2n1 (stereo not drawn)	101	12	101	102	11	u	x	x	x	x	x	x	x
Cc1cc(C(=O)CSc2nnc(-c3cccnc3)n2-c2ccccc2F)c(C)n1C	6.8*!	10	11*!	-0.8*!	24	5.0*!	x	0	97	113	102	108	101
CCOC(=O)c1cc2sccc2n1CC(=O)N1CCCC1	113	31	104	121	48*	150*[activator]	113*	-1	96	96	96	95	94
COc1cccc(CNC(=O)C2CCN(S(=O)(=O)c3ccc4c(c3)CCC(=O)N4)CC2)c1	110	21	141*[activator]	244	4	111	110*	0	107	102	108	104	116
NC(=O)c1ccc(NC(=O)c2ccc(CN3CCOCC3)cc2)cc1	x	34	x	x	x	x	x	-2	101	102	101	101	99
N#Cc1ccc(C(=O)Nc2cccc(NC(=O)c3ccco3)c2)c(F)c1	98	23	101	104	10	94	x	x	x	x	x	x	x
CCN1CCN(C(=S)c2ccc(OCC(=O)NCc3ccccc3)cc2)CC1	101	9	90	83	8	154*[activator]	101*	0	97	112	97	101	101
S=c1nc[nH]c2c1ncn2C1CCCC1	136	x	120	128	6	u	x	x	x	x	x	x	x

Screening data from PubChem.
